Reference: the supplement of paper PMC12669032

Columns and labels:
Assay in all cases: growth AUC relative to DMSO control (median of replicates) (fraction); higher = more growth (less inhibition), active = hit call of the paper
Details in all cases: 20 µM; 24 h;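 active = AUC reduced over 20% with Padj below 0.05 in at least 2 of 3 replicates; inactive = otherwise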
Akkermansia muciniphila = system: Akkermansia muciniphila
Procedure, shortened: (§1)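 Area under the growth curve was normalised to the plate median of solvent-only wells, or to row and column medians on the industrial chemical plate. Growth curves came from anaerobic gut bacterial monocultures in mGAM at 37 °C, seeded at OD600 0.05 with 20 µM compound (1% DMSO), and read at OD600 hourly for 24 h with the minimum OD set to 0. The value is the median of three biological replicates grown on separate days.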

Bacteroides caccae = system: Bacteroides caccae
Procedure, shortened: as §1

Bacteroides clarus = system: Bacteroides clarus
Procedure, shortened: as §1

Bacteroides dorei = system: Bacteroides dorei
Procedure, shortened: as §1

Bacteroides stercoris = system: Bacteroides stercoris
Procedure, shortened: as §1

[1] = system: Bacteroides thetaiotaomicron
Procedure, shortened: as §1

Bacteroides uniformis = system: Bacteroides uniformis
Procedure, shortened: as §1

[2] = system: Bifidobacterium longum subsp. longum
Procedure, shortened: as §1

Clostridium difficile = system: Clostridium difficile
Procedure, shortened: as §1

Collinsella aerofaciens = system: Collinsella aerofaciens
Procedure, shortened: as §1

Measured: growth AUC

Oc1ccc(Cl)cc1Cl
inactive: Akkermansia muciniphila 1.15 | Bacteroides caccae 0.802 | Bacteroides clarus 0.979 | Bacteroides dorei 0.893 | Bacteroides stercoris 0.938 | [1] 0.936 | Bacteroides uniformis 0.913 | [2] 1.05 | Clostridium difficile 0.946 | Collinsella aerofaciens 0.909

CCCN(CCC)c1c([N+](=O)[O-])cc(S(N)(=O)=O)cc1[N+](=O)[O-]
inactive: Akkermansia muciniphila 0.998 | Bacteroides caccae 0.956 | Bacteroides clarus 0.896 | Bacteroides dorei 0.932 | Bacteroides stercoris 0.809 | [1] 0.948 | Bacteroides uniformis 0.89 | [2] 0.987 | Clostridium difficile 0.975 | Collinsella aerofaciens 0.975

CC(Oc1ccc(Cl)cc1Cl)C(=O)O (stereo not given)
inactive: Akkermansia muciniphila 1.09 | Bacteroides caccae 1.02 | Bacteroides clarus 0.987 | Bacteroides dorei 0.942 | Bacteroides stercoris 0.981 | [1] 1 | Bacteroides uniformis 0.979 | [2] 1.04 | Clostridium difficile 1.01 | Collinsella aerofaciens 0.976

COP(=O)(OC)O/C(C)=C/C(=O)N(C)C
inactive: Akkermansia muciniphila 1.15 | Bacteroides caccae 1.01 | Bacteroides clarus 0.988 | Bacteroides dorei 0.993 | Bacteroides stercoris 1.02 | [1] 0.988 | Bacteroides uniformis 1.02 | [2] 0.989 | Clostridium difficile 0.987 | Collinsella aerofaciens 0.996

CS/C(C)=N/OC(=O)N(C)SN(C)C(=O)O/N=C(\C)SC
inactive: Akkermansia muciniphila 0.98 | Bacteroides caccae 1.02 | Bacteroides clarus 0.943 | Bacteroides dorei 1.05 | Bacteroides stercoris 1.09 | [1] 1.03 | Bacteroides uniformis 1.02 | [2] 1.04 | Clostridium difficile 1.01 | Collinsella aerofaciens 0.932

CCOP(=S)(OCC)Oc1ccc(=O)n(-c2ccccc2)n1
inactive: Akkermansia muciniphila 0.918 | Bacteroides caccae 0.997 | Bacteroides clarus 0.943 | Bacteroides dorei 0.977 | Bacteroides stercoris 0.959 | [1] 0.948 | Bacteroides uniformis 0.949 | [2] 1.04 | Clostridium difficile 0.936 | Collinsella aerofaciens 0.99

CNC(=O)/C(=N\OC)c1ccccc1Oc1ccccc1
inactive: Akkermansia muciniphila 0.873 | Bacteroides caccae 0.981 | Bacteroides clarus 0.959 | Bacteroides dorei 0.97 | Bacteroides stercoris 0.953 | [1] 1.02 | Bacteroides uniformis 0.998 | [2] 0.987 | Clostridium difficile 1.01 | Collinsella aerofaciens 1.03

CCCOc1nn(C(=O)[N-]S(=O)(=O)c2ccccc2C(=O)OC)c(=O)n1C.[Na+]
inactive: Akkermansia muciniphila 0.978 | Bacteroides caccae 1.02 | Bacteroides clarus 0.979 | Bacteroides dorei 1.02 | Bacteroides stercoris 1.13 | [1] 0.992 | Bacteroides uniformis 0.972 | [2] 1.01 | Clostridium difficile 0.994 | Collinsella aerofaciens 1.02

CC(C)(C)C(O)C(Oc1ccc(-c2ccccc2)cc1)n1cncn1 (mixture of isomers)
inactive: Akkermansia muciniphila 1.01 | Bacteroides caccae 0.919 | Bacteroides clarus 0.874 | Bacteroides dorei 0.926 | Bacteroides stercoris 1.11 | [1] 0.938 | Bacteroides uniformis 0.899 | [2] 0.847 | Clostridium difficile 0.924 | Collinsella aerofaciens 0.995
